Reference: PubChem BioAssay AID720526 (National Center for Advancing Translational Sciences (NCATS), 2013)
Results filed as inconclusive are left out. Where a call stands in place of a potency, no number is given. Calls of active or inactive are those of the source. The call rests on the fitted dose curve; in most records, active means well fitted activation curve with a large enough effect; inconclusive means small, poorly fitted or top-dose-only effect; inactive means no such curve, though single readings can be large or run the other way.

Assay: qHTS Assay for NPC1 Promoter Activators: Hit Validation Using Renila Luciferase Read-Out for NPC1
Method in brief: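 Huh7 cells stably carrying NPC promoter-luciferase reporter, exposed to compound for 24 h at 37 deg C. Luminescence read 10 min after adding luciferase detection reagent at room temperature.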
Potency means the concentration at half of the fitted maximal effect.

SMILES	Potency
Cc1cc(C)cc(N(CC(=O)NC2CCCC2)C(=O)CNC(=O)c2ccco2)c1	inactive
S=C1NCN(CCc2ccccc2)CN1Cc1ccccc1	inactive
Cc1ccc(C(=O)c2cn[nH]c2-c2ccccc2O)cc1	inactive
Nc1ccc(C(=O)Nc2ccccc2N)cc1	16.4 µM (active)
COc1ccc(-c2csc(Nc3ncccn3)n2)cc1C	inactive
COC(=O)c1ccc(NC(=O)c2ccc3nc(C)sc3c2)cc1	inactive
O=C(CCN1C(=O)c2ccccc2C1=O)Nc1ccc(-c2nc3ccccc3s2)cc1	inactive
Cc1cccc(NC(=O)CSc2nc3ccccc3o2)c1	inactive
Cc1ccc(N(O)C(=O)NCCCCNC(=O)N(O)c2ccc(C)cc2)cc1	inactive
Brc1ccccc1-c1nnc(CSc2nnc3sc4ccccc4n23)o1	inactive
CC(C)C(NC(=O)c1ccc([N+](=O)[O-])cc1Cl)C(=O)N1CCCC1 (stereo not drawn)	inactive
CC(C)(C)NC(=S)NNC(=O)c1ccc2ncccc2c1	inactive
Cc1ccc(C2C3=C(CC(C)(C)CC3=O)N(CCN3CCOCC3)C3=C2C(=O)CC(C)(C)C3)cc1	16.4 µM (active)
NNC(=O)c1cccc(S(=O)(=O)Nc2cc(Cl)ccc2Cl)c1	inactive
CCOC(=O)C1(Cc2cccc(Cl)c2)CCCN(C(=O)CCSC)C1 (stereo not drawn)	inactive
CCCCCCOc1ccc(OC(=O)c2cccnc2)cc1	1.84 µM (active)
CC(=O)[C@@H]1[C@@H](C(=O)c2ccc(C)cc2)[C@]2(C(=O)Nc3ccccc32)[C@H]2C=Cc3cc(F)ccc3N12	inactive
COc1ccc(NC(=S)NNC(=O)c2cccs2)cc1	inactive
CCN(C(=O)COC(=O)c1ccc(C=O)cc1)c1c(N)n(Cc2ccccc2)c(=O)[nH]c1=O	inactive

SMILES	Potency
Cc1ccc(CNC(=O)Nc2ccc(C)cc2)cc1	inactive
Cc1nn(CCCC(=O)NCc2ccc(F)cc2)c(C)c1[N+](=O)[O-]	inactive
COc1ccc(/C=C\c2onc(C)c2S(=O)(=O)N2CCC(C(=O)NCCC(C)C)CC2)cc1	inactive
COc1ccc2oc(=O)c(C(=O)NC(C)c3ccccc3)cc2c1 (stereo not drawn)	inactive
CCOCC(=O)Nc1c(C(=O)Nc2ccc3c(c2)OCCO3)oc2ccccc12	inactive
O=C(NCCc1ccccc1)c1cc2ncc(Br)cn2n1	inactive
CCN(Cc1nc2cc(Cl)ccc2c(=O)[nH]1)C(=O)C1CC(=O)N(c2cccc3ccccc23)C1 (stereo not drawn)	inactive
CC(=O)c1cccc(NC(=O)N2CCOCC2)c1	inactive
O=C(CCCN1C(=O)C(c2ccccc2)Oc2cccnc21)Nc1ccccc1Cl (stereo not drawn)	inactive
Cc1ccc(S(=O)(=O)N2CCN(c3cnn(C)c(=O)c3Cl)CC2)cc1	inactive
Cc1ccc2c(c1)sc1nc(=O)n(-c3ccccc3)c(=O)n12	inactive
CCN(CC)S(=O)(=O)c1ccc(NCc2ccccn2)nc1	inactive
COC(=O)c1ccccc1S(=O)(=O)NNC(=O)Nc1ccccc1	inactive
O=C(CSc1nnc(-c2ccccn2)o1)Nc1ccccc1F	inactive
CC1CN(C(=O)c2ccncc2)CC(C)O1 (stereo not drawn)	inactive
CC(=O)NC(=S)Nc1ccc2oc(-c3cc(F)c(F)cc3Cl)nc2c1	inactive
Cc1ccc(NC(=O)c2cccc(N3C(=O)CCC3=O)c2)nc1	inactive
CCC1CCCCN1CCCNC(=O)c1ccc2nc(N3CCCCC3)sc2c1 (stereo not drawn)	inactive
CC1CCc2sc(C(=O)NNC(=S)NC3CC3)cc2C1 (stereo not drawn)	inactive
